FBPA Giardia inh – blocks Giardia fructose-bisphosphate aldolase activity. purified Giardia FBPA. actives 0.71% (n = 290,000). AID 2451. Potency, µM (highest dose often 59.6 µM), for inactives: at the top dose activity, negative = inhibition, usual class: inhibitors. A8B2U2; further: potency means the concentration at half of the fitted maximal effect; on the % scale 0 is the no-effect control and ±100 the full control effect; nearly all actives have a fitted effect of over 55% in size
Target sequence (A8B2U2 whole entry, looked up): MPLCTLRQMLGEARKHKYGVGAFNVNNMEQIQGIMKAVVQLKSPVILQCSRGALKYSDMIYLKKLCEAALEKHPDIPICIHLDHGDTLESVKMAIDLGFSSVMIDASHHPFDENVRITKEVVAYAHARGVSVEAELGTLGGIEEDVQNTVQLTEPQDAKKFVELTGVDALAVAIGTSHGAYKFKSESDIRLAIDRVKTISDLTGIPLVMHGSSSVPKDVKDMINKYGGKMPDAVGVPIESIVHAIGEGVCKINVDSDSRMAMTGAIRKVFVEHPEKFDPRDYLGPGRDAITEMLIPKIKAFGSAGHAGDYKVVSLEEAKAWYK
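Giardia FBPA (40 nM reagent) was preincubated 10 min at RT with compound (up to 57.5 uM final), then substrate plus GAPDH/TPI/NAD/arsenate coupling system with diaphorase/resazurin was added; resorufin fluorescence (525/598 nm) was read after 20 min.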
CHX counter – affects cycloheximide protein synthesis inhibition readout, counter-screen; cell reporter, cycloheximide protein synthesis inhibition counterscreen; max response, %; actives 12% (n = 300,000); AID 2314; in the data active means max response mostly above about 13%, no sharp cut-off; inactive means mostly below about 14%; further: read at 38.3 µM for the half of the compounds with a filed dose; 0% is about no effect
Shiga toxin inh – blocks Shiga toxin action in Vero cells | Vero cells, Shiga toxin protein synthesis inhibition reporter | inhibition, % at 38.7 µM | actives 9.2% (n = 290,000); in the data active means inhibition mostly above about 28%, no sharp cut-off; inactive means mostly below about 43%; further: 0% is about no effect
Sm TGR block – S. mansoni TGR enzyme inhibition; purified TGR, DTNB reduction, TNB absorbance 405 nm; Potency, µM (doses to about 114 µM), without a hit: top-dose activity change, negative = inhibition, hits mostly inhibitors; actives 3% (n = 360,000); AID 485364; further: potency means the concentration at half of the fitted maximal effect; on the % scale 0 is the no-effect control and ±100 the full control effect; nearly all actives have a fitted effect of over 60% in size
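First, TGR (20 nM dispensed) and NADPH were mixed with compound. Second, a 15 min room-temperature incubation followed. Third, further NADPH and then DTNB were added to start the reaction. Finally, TNB absorbance was monitored kinetically.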
LmPK inh – LmPK (Leishmania mexicana) enzyme inhibition. Q27686. purified LmPK, Kinase-Glo ATP luminescence, 1 h. Potency, µM (titrated, usually from 57.5 µM), without a hit: at the top dose activity change, negative = inhibition, actives largely listed as inhibitors. actives 0.37% (n = 290,000); further: potency means the concentration at half of the fitted maximal effect; on the % scale 0 is the no-effect control and ±100 the full control effect
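Purified LmPK (0.1 nM) with 0.5 mM PEP and 0.1 mM ADP in imidazole buffer pH 7.2 with MgCl2/KCl, 1 h at room temperature. ATP formed was read by luciferase luminescence and normalized to no-enzyme and uninhibited controls.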
TbPYK inhibitor – T. brucei pyruvate kinase inhibition; TbPYK enzyme, Kinase-Glo Plus ATP luminescence, 45 min; AID 624173; Potency, µM (highest dose often 76.8 µM), for inactives: at the highest dose activity, negative = inhibition, most hits filed as inhibitors; actives 0.12% (n = 410,000); further: potency means the concentration at half of the fitted maximal effect; on the % scale 0 is the no-effect control and ±100 the full control effect; nearly all actives have a fitted effect of over 50% in size
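Activity of T. brucei pyruvate kinase was followed by Kinase-Glo Plus luminescence after the enzyme reacted 45 min at room temperature with 130 uM ADP (final) and substrate. Test compounds were added before ADP at multiple concentrations.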
An asterisk follows results filed as active; ? = inconclusive; / = not tested or not shown; + = active, no number. This is one part of a sample in which hits are shown more often than they occur. Unless noted, the call rests on the fitted dose curve; in most records, active means well fitted curve in the direction sought with a large enough effect; inconclusive means small, poorly fitted or top-dose-only effect, or another doubt; inactive means no such curve, though single readings can be large; an effect the other way counts as inactive or inconclusive.

SMILES	FBPA Giardia inh	CHX counter	Shiga toxin inh	Sm TGR block	LmPK inh	TbPYK inhibitor
O=C1CCC(C(=O)N2CCCCO2)CN1CCc1ccccc1 (configuration not stated)	16%	42*	81*	-1%	-3%	-1%
COc1cccc(CN2CCN(Cc3ccc(C)o3)CC2CCO)c1 (configuration not stated)	6%	2	-10	35µM*	-9%	2%
CCOC(=O)C1(Cc2cccc(OC)c2)CCCN(C(=O)CCN2CCCO2)C1 (configuration not stated)	/	57*	148*	7%	-4%	-1%
Cn1nnnc1SCc1ccc(C(=O)Nc2nccs2)cc1	0%	37*	51*	10%	-7%	3%
O=C(NC(NC(=S)Nc1cccc(C(=O)O)c1)C(Cl)(Cl)Cl)OCc1ccccc1 (configuration not stated)	14%	19*	29	-26%	-1%	5%
COC(=O)c1ccc(C(=S)N2CCOCC2)cc1	3%	6	-3	5%	2%	-13%
Cn1cnnc1SCC(=O)Nc1ccc2nc(SCc3ccccc3Cl)sc2c1	6%	19*	+	-11%	0%	-3%
O=C1CN(C(=O)COC(=O)CCC(=O)c2ccc3c(c2)OCCO3)c2ccccc2N1	8%	19*	35	-27%	-2%	1%
O=C(CSc1nc2c(sc3ccccc32)c(=O)n1CCc1ccccc1)NCc1ccco1	2%	-1	-3	-4%	4%	1%
COc1cccc(/C(C)=N/NC(=O)c2ccc(N(C)C)cc2)c1	1%	33*	69*	6%	?	-3%
CCn1c2ccccc2c2cc(NC(=O)c3ccc(Br)o3)ccc21	-28%	-1	17	11µM*	-25%	-15%
CC(C)C[C@H](NC(=O)[C@H](CC(C)C)NC(=O)[C@H](Cc1ccc(O)cc1)NC(=O)CNC(=O)[C@H](C)NC(=O)[C@H](CO)NC(=O)[C@H](CC(N)=O)NC(=O)[C@H](CC(C)C)NC(=O)[C@@H](NC(=O)[C@H](Cc1c[nH]c2ccccc12)NC(=O)CN)[C@@H](C)O)C(=O)NCC(=O)N1CCC[C@H]1C(=O)N1CCC[C@H]1C(=O)N1CCC[C@H]1C(=O)NCC(=O)N[C@@H](Cc1ccccc1)C(=O)N[C@@H](CO)C(=O)N1CCC[C@H]1C(=O)N[C@@H](Cc1ccccc1)C(=O)N[C@@H](CCCNC(=N)N)C(N)=O	-2%	-3	-6	/	/	/
CN(C)S(=O)(=O)c1ccc(N2CCCC2)c(C(=O)Nc2nccs2)c1	/	/	/	/	/	-4%
Cc1ccc(-c2csc3ncnc(N4CCN(C(=O)c5ccco5)CC4)c23)cc1	/	/	/	-18%	/	4%
Cc1nc2cc(-c3cccc(F)c3)nn2c(N2CCN(C(=O)c3ccco3)CC2)c1C	2%	61*	94*	7%	3%	4%
COc1ccc(C(=O)Nc2ccc(Nc3ccccc3)cc2)cc1[N+](=O)[O-]	-2%	-4	-5	-19%	4%	2%
CC(C)(C)C(=O)Cn1c(=O)n(-c2ccc(Cl)c(Cl)c2)c(=O)c2c3c(sc21)CCCC3	/	/	/	-6%	/	1%
CCOC(=O)c1csc(Nc2nc3ccc(F)cc3s2)n1	7%	20*	23*	14%	5%	5%
CSc1ccccc1NC(=O)c1ccc(Br)o1	1%	36*	45*	0%	-18%	-1%
CC(C)(C)NC(=O)COC(=O)c1ccccc1NC(=O)c1ccco1	1%	-1	15	-4%	4%	3%
Cc1cc(N2CCC(C)CC2)n2ncc(-c3ccccc3)c2n1	-5%	44*	132*	3%	0%	4%
S=C(NCc1ccco1)Nc1cc(-c2ccccc2)[nH]n1	1%	28*	98*	16µM*	-3%	-19%
COc1ccc2ccccc2c1/C=N/NC(=O)c1ccccc1F	-23%	11*	26	3%	-4%	1%
CCc1cccc(C)c1NC(=O)c1cc(S(=O)(=O)NCc2ccccc2Cl)ccc1F	/	/	/	-11%	/	-2%
COc1ccc2c(Cl)c(C(=O)N/N=C/c3ccc4c(c3)OCO4)sc2c1	2%	6	8	-8%	4%	4%
CC(C)OCc1cc(CN2CCN(c3ccccc3)CC2)c(O)c2ncccc12	/	/	/	?	/	0%
CC(C)(C)c1cc(C(=O)NNc2cc(C(F)(F)F)ccc2Cl)n(Cc2ccccc2)n1	-11%	28*	43*	0%	4%	3%
C#CCn1cnc2c(cnn2-c2ccc(F)cc2)c1=O	/	/	/	4%	/	1%
COc1ccc2cc(-c3cc(C(=O)OCC(=O)NC4CCS(=O)(=O)C4)c4ccccc4n3)ccc2c1 (configuration not stated)	-2%	26*	30	-8%	-11%	2%

High-throughput results (PubChem)
